Most compounds without a hit are left out; they make up all but 4.5% or so of the library.
Caspase-7 inhib: qHTS Assay for Allosteric/Competitive Inhibitors of Caspase-7; recombinant caspase-7, Ac-DEVD-AFC fluorescence rate; Potency, µM (top dose mostly 57.5 µM), for inactives: at the top dose activity change, negative = inhibition, usual class: inhibitors; 75,000 compounds, 0.02% hits; active = well fitted inhibition curve with a large enough effect in the main read-out, with a control signal flat, not every such curve was filed as active; inconclusive = small, poorly fitted or top-dose-only effect, or a change in a side signal; also: potency is read from the fitted curve at half-maximal effect; % of control where 0% means no effect
TSHR agonist: qHTS Assay for Agonists of the Thyroid Stimulating Hormone Receptor | Thyrotropin receptor (Homo sapiens), P16473 | HEK293-CNG-TSHR cells (CNG channel as cAMP sensor), membrane potential dye, cAMP | Potency, µM (highest dose often 57.1 µM), for inactives: at the highest dose activation, usual class: activators | 73,000 compounds, 0.48% hits | AID 926, 2007; active = well fitted activation curve with a large enough effect in the main read-out, with a control signal flat, not every such curve was filed as active; inconclusive = small, poorly fitted or top-dose-only effect, or a change in a side signal; inactive = no such curve, though single readings can be large or run the other way; % of control where 0% means no effect;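 also: the control signal comes from parental cells without the receptor; potency is read from the fitted curve at half-maximal effect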
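cAMP rise detected as CNG-channel membrane depolarization by fluorescent dye (emission 590 nm), 30 min after compound, following 60 min dye loading containing 100 uM RO 20-1724 at room temperature. Cells: TSHR/CNG HEK 293, with parental CNG HEK 293 as control.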
GBA activity: Glucocerebrosidase | purified enzyme, resorufin glucoside fluorescence (screen aimed at inhibitors), 20 min | Potency, µM | 48,000 compounds, 1.1% hits | Lysosomal acid glucosylceramidase (Homo sapiens), P04062; in the data active = potency below about 15 µM; inconclusive = mostly about 16 µM to 33 µM;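 also: potency is read from the fitted curve at half-maximal effect; the screen sought inhibitors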
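Compounds titrated against 0.2 nM normal enzyme, 30 uM resorufin beta-D-glucopyranoside substrate, citrate/phosphate buffer with taurocholate and tween-20, pH 5.9. Reaction ran 20 min at room temperature; fluorescence (Ex 548/Em 600) gave AC50.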
ERK AVP inh: qHTS Assay for Inhibitors of the ERK Signaling Pathway using a Homogeneous Screening Assay | HEK293-V1b, vasopressin-stimulated pERK AlphaScreen | Potency, µM (highest dose often 57.5 µM), for the others: at the top dose activity, negative = inhibition, hits mostly inhibitors | 72,000 compounds, 0.99% hits | AID 995, 2007; also: potency is read from the fitted curve at half-maximal effect; % is scaled to controls: 0 for no effect and ±100 for the full control effect; nearly all actives have a fitted effect of over 55% in size
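Overnight-seeded V1b-HEK293 cells in 1% FBS got compound, then vasopressin (25 nM final, 5 min, 37C), then lysis buffer. AlphaScreen detection of phospho-ERK; activity normalized to basal and full-stimulation controls.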
Casp1 inh: qHTS Assay for Allosteric/Competitive Inhibitors of Caspase-1. Caspase-1 enzyme, Ac-WEHD-AFC fluorogenic rate. Potency, µM (top dose mostly 57.5 µM), without a hit: at the highest dose activity change, negative = inhibition, usual class: inhibitors. 75,000 compounds, 0.03% hits. AID 900, 2007;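 also: potency is read from the fitted curve at half-maximal effect; plate controls were vehicle for no effect and no substrate for full effect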
HEK293 cAMP cs: qHTS Assay for Agonists of the Thyroid Stimulating Hormone Receptor: Activators of Intracellular cAMP Concentrations in Parental HEK 293 | parental HEK293 CNG cAMP sensor, membrane potential fluorescence | AID 938, 2007 | Potency, µM (series often up to 57.1 µM), inactives show at the highest dose activation, most hits filed as activators | 73,000 compounds, 2.5% hits; also: potency is read from the fitted curve at half-maximal effect; % of control where 0% means no effect; nearly all actives have a fitted effect of over 55% in size
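Parental HEK 293 cells stably expressing a cAMP-gated CNG channel were loaded with membrane potential dye containing 100 uM RO 20-1724 for 60 min. Compound added for 30 min; depolarization read as fluorescence intensity at 590 nm.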
parental cAMP: Confirmation Concentration-Response Assay for Agonists of the Thyroid Stimulating Hormone Receptor: Activators of Intracellular cAMP Concentrations in Parental HEK 293 | activity change, negative = inhibition, % at 32.9 µM | shares compounds with TSHR agonist | 150 tested, under 10 active | parental HEK293 CNG biosensor, cAMP membrane potential fluorescence | AID 953, 2007
Starred values were filed as active, the others as inactive; ? = inconclusive; nt = no result shown; [ ] = remark or other dose. Unless noted, calls follow the shape of the dose curve; as a rule, active = well fitted curve in the direction sought with a large enough effect; inconclusive = small, poorly fitted or top-dose-only effect, or another doubt; inactive = no such curve, though single readings can be large; an effect the other way counts as inactive or inconclusive.

SMILES | Caspase-7 inhib | TSHR agonist | GBA activity | ERK AVP inh | Casp1 inh | HEK293 cAMP cs | others
O=S(=O)(c1ccccc1)N1CCN(C2CCN(Cc3ccccc3)CC2)CC1 | -5% | 8% | nt | -15% | -4% | 23% | parental cAMP=1[25.6 µM]
COc1cccc(CN2C(=O)CN(C3CCCCC3)C(=O)C2c2ccc(F)cc2)c1 (stereo not given) | -2% | 13µM* | >77 | 1% | 3% | 15% | parental cAMP=-5
COc1ccc(NC(=O)CSc2nnc(-c3ccoc3C)n2CCc2ccccc2)cc1 | -5% | 25µM* | >77 | -13% | 0% | 21%
Cc1nn(-c2ccccc2)c2sc(C(=O)N(CC(=O)NC(C)(C)C)Cc3ccco3)cc12 | -2% | ? | nt | -19% | -1% | 16µM*
CCOC(=O)c1c(N)n(CCOC(=O)c2cccs2)c2nc3ccccc3nc12 | ? | 18% | ? | -22% | nt | 0% | parental cAMP=-3[25.6 µM]
c1cc(NNc2cccc(-c3nn[nH]n3)c2)cc(-c2nn[nH]n2)c1 | 1%[11.5 µM] | -2%[11.4 µM] | nt | 5%[11.5 µM] | -2%[11.5 µM] | 4%[11.4 µM]
CC(c1ccco1)N(C(=O)c1ccc(Cl)s1)c1ccccn1 (stereo not given) | -2% | ? | >77 | -1% | 2% | ? | parental cAMP=9
CC(C)C(OC(=O)c1cc2sccc2n1C)C(=O)NCC1CCCO1 (stereo not given) | 1% | ? | >77 | -20% | -1% | 2µM*
CCCCOc1ccc(OCCCC)c2c1NC1(N2)C(=O)N(C(C)=O)c2ccccc21 | 0% | 22% | 6.1* | 8% | -1% | 30%
Cc1ccccc1N1CCN(c2ncnc3c2cnn3Cc2ccc(Cl)cc2)CC1 | -1% | nt | >77 | 6% | 0% | 18% | parental cAMP=?
O=C(CSc1nnc(-c2ccccc2)n1Cc1ccco1)Nc1ccc2c(c1)OCCO2 | -3% | 20µM* | >77 | -8% | -2% | 28% | parental cAMP=-7
COc1ccc2cc(C(=O)NCc3ccco3)c(=Nc3ccc(C(=O)O)cc3)oc2c1 | -1% | nt | >77 | 28% | 1% | 27%
Cc1ccccc1NC(=O)CSc1nnc(-c2ccoc2C)n1CCc1ccccc1 | 0% | 10µM* | >77 | ? | -2% | 25% | parental cAMP=20
CC1(C)c2ccccc2N2CC(=O)NC21/C=C/c1ccco1 (stereo not given) | -5% | 2.5µM* | >77 | -12% | -5% | 12% | parental cAMP=10
COc1ccc(OCC(=O)Nc2ccc(S(=O)(=O)N3CCCCCC3)cc2)cc1 | -2% | ? | ? | -16% | -7% | ?
CCCC(=O)C1=C(SCC)CC(C)(C)C(C(=O)OC)C1=O (stereo not given) | 0% | ? | nt | -3% | -6% | ? | parental cAMP=10
CCOC(=O)c1cccc(NC(=O)CSc2nnc(-c3ccoc3C)n2CC)c1 | -3% | 17% | >77 | -2% | 1% | 29%
O=[N+]([O-])c1ccc2c(c1)c(S(=O)(=O)O)cc1nonc12 | 4%[11.5 µM] | ? | nt | 29%[11.5 µM] | -2%[11.5 µM] | ?
CCC(C)(C)n1nnnc1CN(Cc1ccco1)Cc1cc2cc3c(cc2[nH]c1=O)OCO3 | -1% | 25µM* | >77 | ? | -2% | 12% | parental cAMP=-12
CCc1ccc(-c2nc(CN3CCC(C(=O)N4CCN(c5ccccc5)CC4)CC3)c(C)o2)cc1 | 1% | 5% | >77 | 3% | -1% | 16% | parental cAMP=13[25.6 µM]
CC1(C)O[C@H]2O[C@@H]([C@H](O)CON3C(=O)c4ccccc4C3=O)[C@H](O)[C@H]2O1 | 2%[11.5 µM] | 1%[11.4 µM] | nt | -6%[11.5 µM] | -1%[11.5 µM] | 5%[11.4 µM]
C=C(C)Cn1c(-c2ccccc2)nc2ccccc21 | 0% | 3.2µM* | nt | -9% | -2% | 71%[11.4 µM] | parental cAMP=?
COc1ccc(NC(=O)N2CCCC3(CCN(C(=O)c4c(C)noc4C)CC3)C2)cc1 | 0% | 7% | nt | 1% | -1% | 5%
CCCCNC(=O)CCC(=O)Nc1ccc2nc(N3CCOCC3)cc(C)c2c1 | -2% | 6% | 3.8* | 13% | -4% | -3%
COc1cccc(CSCC(=O)O)c1 | 2%[11.5 µM] | 1%[11.4 µM] | nt | 9%[11.5 µM] | 0%[11.5 µM] | 12%[11.4 µM]
SMILES | Caspase-7 inhib | TSHR agonist | GBA activity | ERK AVP inh | Casp1 inh | HEK293 cAMP cs | others
O=C(Nc1ccc2c(c1)OCO2)c1ccc(Br)c(S(=O)(=O)N2CCCC2)c1 | -5% | ? | >77 | ? | -5% | ?
COc1ccc(S(=O)(=O)NCCC(=O)NCc2ccc(F)cc2)cc1 | -1% | nt | >77 | -9% | -11% | 1% | parental cAMP=-9
CN(C)CCCCNC(=O)c1ccc(-n2c(=O)c(=O)[nH]c3ccccc32)cc1 | -1% | -5% | nt | nt | 3% | -17%
C[C@H]1CCCC=CC2C[C@H](OC(=O)CN(C)C)C[C@@H]2[C@@H](O)/C=C\C(=O)O1 (stereo not given in full) | -1%[11.5 µM] | 3%[11.4 µM] | nt | -5%[11.5 µM] | -1%[11.5 µM] | 5%[11.4 µM]
COC(=O)c1sccc1NC(=O)c1cc(C)on1 | -1% | 15% | >77 | -11% | -3% | 9%
N#Cc1cccc(NC(=O)N2CCC3(CC2)CCN(C(=O)c2csnn2)CC3)c1 | 0% | ? | nt | ? | -3% | ?
COc1ccccc1CNc1ncncc1-c1ccc(C(=O)N(C)C)cc1 | -3% | ? | nt | 2% | -1% | ?
Cc1ccccc1NC(=O)N1C2CCCC1CC(NC(=O)C1CC1)C2 (stereo not given) | 3% | 6% | >77 | -2% | -1% | 1% | parental cAMP=20[25.6 µM]
Cc1ccc(C)c(N(C(=O)Cn2nnc(-c3cccs3)n2)C(C(=O)NC2CC2)c2ccc(C)o2)c1 (stereo not given) | 0% | 7.9µM* | 12* | -7% | -3% | 28% | parental cAMP=?
COc1ccc(N(C)S(=O)(=O)c2cccc(C(=O)NC3=NCCS3)c2)cc1 | 1% | 25µM* | >77 | 10% | 0% | 14% | parental cAMP=6
Cc1cnc(CNc2ncncc2-c2ccc3c(c2)OCO3)cn1 | -3% | 7% | nt | ? | -1% | 8%
Cc1cc(-c2ccc(N=Nc3ccc4c(S(=O)(=O)O)cc(S(=O)(=O)O)c(N)c4c3O)c(C)c2)ccc1N=Nc1ccc2c(S(=O)(=O)O)cc(S(=O)(=O)O)c(N)c2c1O | -10% | -30% | nt | 25µM* | -9% | -19%
CC1CCN(S(=O)(=O)c2cccc(C(=O)Nc3ccccn3)c2)CC1 | -1% | 25µM* | nt | 3% | -2% | 14% | parental cAMP=16
COCCCNC(=O)CCC(=O)Nc1ccc2nc(N3CCOCC3)cc(C)c2c1 | 0% | 1% | 6.8* | 11% | 3% | -3%
C1CCN(CC[C@@H]2CCCCN2)CC1 | 0%[11.5 µM] | 0%[11.4 µM] | nt | -8%[11.5 µM] | 0%[11.5 µM] | 5%[11.4 µM]
Cc1ccc(-n2nc(-c3ccc(N)cc3)cc2N)cc1 | -4% | -22% | nt | -25% | -4% | -6% | parental cAMP=-9[25.6 µM]
CC1(C)c2ccccc2N2CCC(=O)NC21/C=C/c1ccco1 (stereo not given) | -26% | 3.2µM* | >77 | -21% | ? | 17% | parental cAMP=13
CCOc1ccc(N(CC(=O)NC(C)(C)C)S(=O)(=O)c2c(C)noc2C)cc1 | 0% | 12% | nt | 1% | -1% | 18% | parental cAMP=7[25.6 µM]
CCOc1ccc(N(CC(=O)NCc2cccs2)S(=O)(=O)c2c(C)noc2C)cc1 | 0% | 32µM* | nt | -8% | -1% | 6% | parental cAMP=10

Source: PubChem
